# Measured values reported in PubChem BioAssay AID651598 (Sanford-Burnham Center for Chemical Genomics, 2012).
# “And” between values parts separate entries of the source, which are not always exact repeats. Equal values may be shown once.
# Target: C-X-C chemokine receptor type 6 (Homo sapiens) (UniProt O00574)
# Assay: APJ beta-arrestin recruitment blockade alongside CXCR6 – cell-based, DiscoveRx, panel, CHO-K1, counter-screen for CXCR6 antagonist project, SAR follow-up (AID 651598)
# Details: CHO-K1 PathHunter beta-arrestin luminescence, antagonist mode; run 2, at 80 µM (top of the series)
# C-X-C chemokine receptor type 6 (Homo sapiens), sequence (O00574 whole entry, looked up): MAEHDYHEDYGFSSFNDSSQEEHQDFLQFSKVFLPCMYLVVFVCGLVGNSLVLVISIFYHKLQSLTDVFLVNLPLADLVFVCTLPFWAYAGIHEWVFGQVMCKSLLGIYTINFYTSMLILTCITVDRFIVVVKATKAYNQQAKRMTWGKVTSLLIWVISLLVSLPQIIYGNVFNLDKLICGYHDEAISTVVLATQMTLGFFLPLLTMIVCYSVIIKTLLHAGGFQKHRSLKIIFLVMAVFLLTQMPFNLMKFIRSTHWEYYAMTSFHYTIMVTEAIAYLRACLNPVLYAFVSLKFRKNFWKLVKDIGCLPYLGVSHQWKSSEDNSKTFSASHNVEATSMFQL
row,Compound,inhibition
1,COc1cc(C(=O)NC2CCN(CC(=O)Nc3ccccc3)CC2)cc(OC)c1OC,25.1%
2,COc1cc(C(=O)NC2CC3CCCC(C2)N3CC(=O)Nc2ccccc2)cc(OC)c1OC (stereo not drawn),88.2% and 52.1% and 24.9%
3,COc1cc(C(=O)NC2CC3CCC(C2)N3CC(=O)Nc2ccccc2)cc(OC)c1OC (stereo not drawn),48.5% and 18.7%
